Results from ChEMBL document CHEMBL3988442, “University of Dundee, Small-Polar-MMV Screening Library” (2021).
Among all 48,000 compounds or so, about 13,000 (27%) showed an effect of 50% or more. The list shows a part of the results.

test system: Wolbachia pipientis; experiment: Anti-Wolbachia Cell-Based Screen; type: functional; parameters: scale not given: in the data most compounds retested in dose-response had high values; conditions: 5 µM

Row | Compound | Percent Effect [%]
1 | Cn1cc(Nc2cccc(C(=O)N(CC(N)=O)C3CCCC3)c2)cn1 | 6.719
2 | CCc1ncnc2c1CCN(S(=O)(=O)c1ccccc1)CC2 | 113.2
3 | O=C(c1scc2c1OCCO2)N1CCOC(CCc2ccccc2)C1 (stereo unspecified) | -26.43
4 | CC(C)(C)c1cc(=O)[nH]c(-c2ccccc2CN2CCC[C@@H](O)C2)n1 | -11.42
5 | Cn1ncc(C(=O)OCC2CCN(c3ccccc3)C2)c1C(F)F (stereo unspecified) | 4.797
6 | CN(C)C(=O)NC1COC2(CCN(C(=O)c3ccc(Cl)cc3)CC2)C1 (stereo unspecified) | -7.709
7 | Cc1ccccc1-n1cc(CN(C)C[C@@H]2CCCN3CCCC[C@H]23)cn1 | 9.143
8 | Cc1ccc(NC(=O)N2CCCC2)c(OCC2CCCO2)c1 (stereo unspecified) | 97.39
9 | Cc1ccc(CN2CC[C@H](c3nnc(COc4ccc(F)cc4)o3)C2)o1 | -1.742
10 | CC(C)n1[nH]c(=O)c2c1NC(=O)CSC2C1CCCCC1 (stereo unspecified) | -15.8
11 | CC(C)(C)CN(CCO)C(=O)Nc1cccc(N2CCNC2=O)c1 | 0.4334
12 | COc1ccc(CN2CC[C@H](NC(C)=O)[C@@H](O)CC2)c(F)c1 | 118.9
13 | NS(=O)(=O)CCCC(=O)N1CCC2(CC1)c1ccccc1CC2O (stereo unspecified) | -16.64
14 | Cc1nc(N2CCOCC2)nc(C)c1NC(=O)Cc1ccc(Cl)cc1 | -11.2
15 | CC1CN(C)CCN1C(=O)c1cnc2c(cnn2C2CCCC2)c1 (stereo unspecified) | 101.7
16 | O=S(=O)(NCC(O)c1cccs1)c1ccccc1Cl (stereo unspecified) | 2.157
17 | CCSc1ccc(NC(=O)NC(C)c2c(C)nn(C)c2C)cn1 (stereo unspecified) | -34.73
18 | O=C(O)C(F)(F)F.O=C1C[C@H]2[C@@H](CCN2C(=O)c2ccccc2)N1CCN1CCOCC1 | -5.805
19 | COc1cccc2c1N(Cc1noc(C3CC3)n1)CCC2 | -4.254
20 | CC(c1ccco1)N(C(=O)COc1ccc(C#N)cc1)C1CC1 (stereo unspecified) | 1.408
21 | COCCCN1C(=O)CC[C@H]2CN(c3cc(C(N)=O)ccn3)CC[C@H]21 | -7.921
22 | COc1ccc(N2CCN(C(=O)CCCc3cn[nH]c3)CC2=O)cc1 | -15.55
23 | O=C(O)C(F)(F)F.O=C(c1cccc(Cl)c1)N1CCCC2(CCCNC2)C1 (stereo unspecified) | -4.426
24 | O=C(c1ccccc1F)N1CCN(c2ccc(-n3cccn3)nn2)CC1 | 5.073
25 | Cc1noc(C)c1CN1CC2(CCN(C(=O)c3ccc[nH]3)C2)CC1=O (stereo unspecified) | -7.535
26 | Cc1nn(C)c(C)c1C(=O)N1CCN(C(=O)CC2CCCCC2)CC1 | -14.94

Row | Compound | Percent Effect [%]
27 | COC1CCN(C(=O)NCC(N)=O)CC(=O)N(C)c2ccccc21 (stereo unspecified) | 98.17
28 | O=C(CCc1ccccc1)N1CCCCC1C1OCCO1 (stereo unspecified) | -4.281
29 | CC(C)(C)n1ncc2c(=O)[nH]c(N3CCC4(CCCCC4)C3)nc21 | -1.553
30 | COc1ccc(OCc2nc(C(=O)N3C[C@H](O)[C@@H](N(C)C)C3)co2)cc1 | -35.76
31 | CC(C)c1nc2n(n1)CC(NCc1nc(-c3cccnc3)no1)CC2 (stereo unspecified) | -4.778
32 | O=C(O)CC(NC(=O)c1cc(Br)c[nH]1)c1ccccc1 (stereo unspecified) | 7.291
33 | CCn1ncc(-c2cc(C(F)F)n3nc(CCC(=O)O)nc3n2)c1C | 94.49
34 | COCCN1CCN(C(=O)c2ccc(COC)o2)[C@H]2CS(=O)(=O)C[C@H]21 | 7.213
35 | CC(C)NC(=O)c1cccc(Oc2ccc3nncn3n2)c1 | 131.1
36 | COc1cc(C(=O)NS(=O)(=O)c2cccc(C#N)c2)cc(OC)c1Br | 100.1
37 | CNC(=O)CC1COCCN1C(=O)C1(c2ccc(Cl)cc2)CCC1 (stereo unspecified) | -7.784
38 | CCN1CCN(C)C(=O)C12CCN(Cc1csc(C)n1)CC2.O=C(O)C(F)(F)F | 113.1
39 | CN(CCC#N)C(=O)C(C)(C)Oc1ccc(C(N)=O)cc1 | 113.2
40 | O[C@H]1CN(Cc2c[nH]nc2-c2ccccc2)CC[C@@]12CCCO2 | 151.3
41 | CC(C)Nc1cc(N2CCN(Cc3ccccc3)C(CCO)C2)ncn1 (stereo unspecified) | 10.47
42 | FC1(F)CCN(Cc2ccncc2)CC12CCN(c1cccnc1)C2.O=C(O)C(F)(F)F.O=C(O)C(F)(F)F.O=C(O)C(F)(F)F (stereo unspecified) | 90.74
43 | Cc1ccccc1C(C(=O)N(C)CCc1cn[nH]c1)N(C)C (stereo unspecified) | 13.24
44 | O=C(NCCCn1cccn1)C1(c2ccc(F)cc2)CC1 | -8.161
45 | Cc1noc(C)c1CN1CC2(CCN(C(=O)c3cc[nH]n3)C2)CC1=O (stereo unspecified) | -2.196
46 | CCOc1ccc(NC(=O)NCc2csc(NC)n2)cc1C | -0.8345
47 | O=C(Nc1nc[nH]n1)c1cc(-c2ccc(F)cc2)n[nH]1 | 175.6
48 | COc1ccccc1N1CCCC(Nc2nccnc2C#N)C1 (stereo unspecified) | -6.167
49 | O=C(NCCc1ccn(-c2ccccc2)n1)N1CCSCC1 | 87.95
50 | Cc1cc(CN2C[C@@H](N3CCN(C)CC3)[C@H]3OCCC[C@H]32)oc1C.O=C(O)C(F)(F)F.O=C(O)C(F)(F)F.O=C(O)C(F)(F)F | 8.988
51 | Cc1noc(C)c1NC(=O)NC1CCN(C(=O)OC(C)(C)C)CC1 | -1.211
